High-throughput results deposited in PubChem by National Center for Advancing Translational Sciences (NCATS).
MCF10A rerep: DNA re-replication induction in MCF 10a cells | MCF 10A DNA re-replication, Hoechst nuclear intensity, 48 h | 2.9% of 350,000 active | Potency, µM (doses to about 46.1 µM), without a hit: at the top dose activity, positive = re-replication, usual class: activators | AID 624296; note: potency is the fitted concentration of half-maximal effect; % of control where 0% means no effect; nearly all actives have a fitted effect of over 50% in size
DT40 TDP1 no CPT: qHTS for Inhibitors of human tyrosyl-DNA phosphodiesterase 1 (TDP1): qHTS in cells in absence of CPT | DT40 Tdp1-/- hTDP1 cells, no CPT, ATP luminescence, 48 h | AID 686978, 2013 | Potency, µM (top dose mostly 46.2 µM), for the others: at the highest dose activity change, negative = growth inhibition, most hits filed as inhibitors | 15% of 420,000 active; note: potency is the fitted concentration of half-maximal effect; % is set by controls: 0 for no effect and ±100 for the full control effect; nearly all actives have a fitted effect of over 55% in size
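Growth of hTDP1-complemented DT40 Tdp1-knockout cells is measured by ATP luminescence after at least 48 hr compound exposure at 37 °C, with DMSO substituting for the 20 nM CPT used in the parallel screen.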
DT40 TDP1 CPT: growth inhibition of DT40 Tdp1-/-;hTDP1 cells with camptothecin (screen for TDP1 inhibitors); chicken DT40 Tdp1-/-;hTDP1 cells + 20 nM CPT, ATP luminescence, 48 h; Potency, µM (titrated, usually from 46.2 µM), for inactives: at the top dose activity change, negative = growth inhibition, most hits filed as inhibitors; 12% of 420,000 active; AID 686979; note: potency is the fitted concentration of half-maximal effect; % is set by controls: 0 for no effect and ±100 for the full control effect; nearly all actives have a fitted effect of over 55% in size
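Chicken DT40 Tdp1-/- cells stably complemented with human TDP1 were seeded at 400 cells/well in medium containing 20 nM camptothecin, exposed to pin-transferred compounds, and grown at 37 °C for at least 48 hr. Viability was read as ATP luminescence.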
IL1B secr inh: blocks inflammasome-driven IL-1 beta release; 4.7% of 360,000 active; THP-1 LPS/ATP IL-1B secretion, AlphaLISA, 16 h; stronger effect = lower value; activity change, % at 57.5 µM; in the data active = activity change below about -50%; inconclusive = mostly about -30% to -49%; note: % is set by controls: 0 for no effect and ±100 for the full control effect
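THP-1 cells pretreated 1 hr with compounds (up to 57.5 uM final), then stimulated with LPS (250 ng/mL final) plus ATP (1.25 mM final); secreted IL-1B measured by AlphaLISA after 16 hr, decreased signal indicating inhibition.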
Chronic BCR inh: inhibitors of chronic active B-cell receptor signaling; ABC-DLBCL IkBa-CBG/CBR reporter, luminescence ratio, 4 h; Potency, µM (doses to about 46.1 µM), inactives show at the top dose activity change, negative = inhibition, hits mostly inhibitors; 0.05% of 340,000 active; active = well fitted inhibition curve with a large enough effect in the signal ratio, with a control signal flat, not every such curve was filed as active; inconclusive = small, poorly fitted or top-dose-only effect, or effect the other way, or a change in a side signal; the % refers to the signal ratio;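 note: potency is the fitted concentration of half-maximal effect; plate controls were basal doxycycline-induced cells for no effect and cells given 10 µM MG132 for full effect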
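TMD8 ABC-DLBCL cells carrying doxycycline-inducible green luciferase fused to IkappaBalpha plus unfused red luciferase were exposed to compounds (up to 46 uM) for 4 hrs at 37C. Activity came from the overlap-corrected green/red luminescence ratio.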
SW480 rerep: induces DNA re-replication in SW480 colon adenocarcinoma cells; Potency, µM (top dose mostly 46.1 µM), without a hit: top-dose re-replication activation, hits mostly activators; AID 624297; 1.8% of 340,000 active; SW480 DNA re-replication, Hoechst DNA content imaging, 48 h; note: potency is the fitted concentration of half-maximal effect; % of control where 0% means no effect; nearly all actives have a fitted effect of over 55% in size
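DNA re-replication was detected as more nuclei of elevated Hoechst intensity after 48 hr exposure to compound (23 nL pinned per well of 250 cells).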
Numbers without * were called inactive; i = inactive; ? = inconclusive; nt = not tested or not shown; ! = not confirmed by another sample; [ ] = another dose, or the depositor's remark. This is a sample that favours compounds with a hit; in the whole collection about 19% have one here. Unless noted, calls come from the whole dose curve; as a rule, active = well fitted curve in the direction sought with a large enough effect; inconclusive = small, poorly fitted or top-dose-only effect, or another doubt; inactive = no such curve, though single readings can be large; an effect the other way counts as inactive or inconclusive.

SMILES	MCF10A rerep	DT40 TDP1 no CPT	DT40 TDP1 CPT	IL1B secr inh	Chronic BCR inh	SW480 rerep
CN(C)c1ccc(CNC(=O)CCCn2ccc3cc(S(=O)(=O)N4CCCC4)ccc32)cc1	nt	18µM*	?	nt	nt	nt
CC(C)(C)c1ccc(C(=O)NC2(C(F)(F)F)C(=O)Nc3c2c(=O)[nH]c(=O)n3-c2ccccc2)cc1 (configuration not stated)	nt	2%	8%	nt	nt	nt
COCCn1c(C)cc(O)c(C(c2ccccc2F)N2CCN(c3ccccc3)CC2)c1=O (configuration not stated)	nt	-19%	-21%	nt	nt	nt
O=C(CSc1ccc([N+](=O)[O-])cn1)Nc1cc(C(F)(F)F)ccc1N1CCOCC1	1%	?	?	-10	?	19%
CCn1cc(C(=O)OCC(=O)c2ccccc2)c(=O)c2ccc(C)nc21	-1%	-1%	5%	33	-25%	-2%
CCOC(=O)C1(CCOc2ccccc2)CCN(Cc2ccc(O)c(OCC)c2)CC1	?	?	-41%	-89*	-13%	?
COc1ccc(/C=C/C(O)=C2/C(=O)NC3(C)CC2c2ccccc2O3)c(OC)c1OC (configuration not stated)	?	7.3µM*	8.2µM*	-20	1%	?
C=CC[C@@H](CC(=O)N[C@H](CO)Cc1ccccc1)C(=O)N[C@@H](COC(=O)[C@@H](CC=C)CC(=O)OC(C)(C)C)Cc1c[nH]c2ccccc12	1%	?	16µM*	-27	?	-4%
COc1ccccc1C1=NOC(COc2ccc3c(C)cc(=O)oc3c2)C1 (configuration not stated)	1.6µM*	0.82µM*	0.82µM*	14	?	8.2µM*
CCc1ccc(NC(=O)c2ccc3nc(C(C)C)oc3c2)cc1	nt	18µM*	?	nt	nt	nt
O=C(NN=Cc1ccc2c(c1)OCO2)NN=Cc1ccc2c(c1)OCO2	?	?	2%	-89*	nt	19%
CCCN(CC(=O)Nc1ccccc1C)C(=O)CCCc1c[nH]c2ccccc12	4%	?	-9%	0	-4%	-1%
CCc1noc(C)c1C(=O)NC1CC(C)(C)Cc2c1cnn2-c1ccccc1 (configuration not stated)	nt	nt	nt	nt	5%	nt
Cc1onc(-c2ccccc2)c1C(=O)OCC(=O)NC(C)c1ccc(Cl)cc1 (configuration not stated)	6%	-24%	?	-25	?	-1%
Cc1ccc(C(C(=O)NC2CCCCC2)N(Cc2ccccc2)C(=O)Cc2c[nH]c3ccccc23)o1 (configuration not stated)	11%	?	?	?	-11%	4%
COc1ccc(CNS(=O)(=O)c2cc(CN3C(=O)c4cccnc4C3=O)ccc2OC)cc1	-28%	0%	-5%	6	0%	-2%
NC(C(=O)O)C(CC(=O)O)c1ccc(Cl)cc1 (configuration not stated)	nt	1%	-1%	nt	nt	nt
CCOC(=O)/C=c1\s/c(=C\c2sccc2C)c(=O)n1CC(=O)NCc1ccc(C)cc1	nt	nt	nt	nt	-1%	nt
CCCCOc1ccc(NC(=S)Nc2cc(C)nc(SCCCC)n2)cc1	18%	2.9µM*	5.8µM*	11	-9%	-2%
CCOC(=O)c1sc(NC(=O)CSc2nnnn2-c2ccc(C)cc2C)nc1C	?	-20%	-15%	10	3%	-6%[9.22 µM]
CCOc1ccccc1CNC(=O)Cn1c(-c2ccccc2)cc(C(C)=O)c1C	nt	?	13µM*	nt	nt	nt
CCN1CCCC1CN=Cc1c(O)n(-c2ccccc2)c(=O)c2ccccc12 (configuration not stated)	1%	-14%	-8%	4	7%	-2%
CC(=O)/C=C1/C(=O)Nc2ccccc21	?	3.7µM*	6.5µM*	-15	?	-5%
CC(C)COC(=O)N(C)C[C@@H]1OCc2cnnn2CCCC(=O)N([C@@H](C)CO)C[C@H]1C	nt	3%	3%	12	nt	nt
COC(=O)C1=C(C)NC(=O)NC1c1ccccc1Cl (configuration not stated)	?	8%	7%	-9	1%	?
SMILES	MCF10A rerep	DT40 TDP1 no CPT	DT40 TDP1 CPT	IL1B secr inh	Chronic BCR inh	SW480 rerep
Cc1ccc(-c2nnc(SCCC(=O)Nc3ccccc3)n2C)cc1	nt	-16%	-24%	nt	nt	nt
CC(C(=O)NC1CCCc2ccccc21)N1CCN(c2ccc(F)cc2)CC1 (configuration not stated)	?	16µM*	?	-5	-3%	?
COc1ccc(C(C(=O)NC(C)(C)C)n2c(-c3ccc(C(F)(F)F)cc3)nc3ccccc32)cc1 (configuration not stated)	nt	?	16µM*	10	nt	nt
Cc1cnc(-n2ncc(C(=O)N(C)CC3CCCN(C)C3)c2C2CC2)nc1-c1cccs1 (configuration not stated)	nt	-6%	0%	nt	nt	nt
CCOC(=O)C1CCN(C(=O)C2CCN(c3nc4ccc(OC)cc4s3)CC2)CC1	2%	16µM*	13µM*	-26	-12%	-10%
Cc1nnc(SCC(=O)NCc2ccccc2F)c2nn(-c3ccc(Cl)cc3)c(C)c12	nt	8.2µM*	13µM*	nt	?	nt
CCc1ccc(OCC(=O)N2CCN(c3ccccn3)CC2)c(Br)c1	7%	?	13µM*	-5	8%	-11%
Cc1cccc(C)c1NC(=O)CS(=O)(=O)c1nc(-c2ccc(Cl)cc2)cn1-c1ccccc1	nt	16µM*	9.2µM*	nt	nt	nt
Cc1ccc(S(=O)(=O)N2CCN(C(=O)C3CCN(c4ncnc5sc(C)c(C)c45)CC3)CC2)c(C)c1	-1%	3.7µM*	8.2µM*	26	nt	-12%
CCC(C)NC(=O)c1ccc2nc(-c3ccc(OC)c(OC)c3)c(-c3ccc(OC)c(OC)c3)nc2c1 (configuration not stated)	15µM*	?	15µM*	-26	?	?
Cc1ccc(S(=O)(=O)N2C[C@H]3n4c(=O)ccc(=O)n4C[C@H](OC(=O)NCc4ccco4)[C@@]3(O)C2)cc1	nt	?	?	-54*	nt	nt
CC1=C([N+](=O)[O-])C(c2ccccc2Cl)NC(=O)N1C (configuration not stated)	-1%	1%	29%	-5	-5%	0%
COc1ccc(C(=O)Nc2nc3ccccc3s2)c(OC)c1	?	21µM*	?	-14	?	?
